{
  "source": "PubChem BioAssay AID488969",
  "about": "(Vanderbilt High Throughput Screening Facility, 2010)",
  "note": "In all, about 110,000 compounds were measured (“z-score”: median about -0.1, highest 2% from about 2 on). The list comes from a sample in which the highest values are over-represented; it also holds similar structures and randomly drawn compounds. Activity calls are given as the source filed them.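 The calls were made as follows: active = z-score in the third read window above 3 or below -3; inactive = the rest.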",
  "data": [
    {"target": "Metabotropic glutamate receptor 8 (Rattus norvegicus) (UniProt P70579)", "sequence (P70579 whole entry, looked up)": "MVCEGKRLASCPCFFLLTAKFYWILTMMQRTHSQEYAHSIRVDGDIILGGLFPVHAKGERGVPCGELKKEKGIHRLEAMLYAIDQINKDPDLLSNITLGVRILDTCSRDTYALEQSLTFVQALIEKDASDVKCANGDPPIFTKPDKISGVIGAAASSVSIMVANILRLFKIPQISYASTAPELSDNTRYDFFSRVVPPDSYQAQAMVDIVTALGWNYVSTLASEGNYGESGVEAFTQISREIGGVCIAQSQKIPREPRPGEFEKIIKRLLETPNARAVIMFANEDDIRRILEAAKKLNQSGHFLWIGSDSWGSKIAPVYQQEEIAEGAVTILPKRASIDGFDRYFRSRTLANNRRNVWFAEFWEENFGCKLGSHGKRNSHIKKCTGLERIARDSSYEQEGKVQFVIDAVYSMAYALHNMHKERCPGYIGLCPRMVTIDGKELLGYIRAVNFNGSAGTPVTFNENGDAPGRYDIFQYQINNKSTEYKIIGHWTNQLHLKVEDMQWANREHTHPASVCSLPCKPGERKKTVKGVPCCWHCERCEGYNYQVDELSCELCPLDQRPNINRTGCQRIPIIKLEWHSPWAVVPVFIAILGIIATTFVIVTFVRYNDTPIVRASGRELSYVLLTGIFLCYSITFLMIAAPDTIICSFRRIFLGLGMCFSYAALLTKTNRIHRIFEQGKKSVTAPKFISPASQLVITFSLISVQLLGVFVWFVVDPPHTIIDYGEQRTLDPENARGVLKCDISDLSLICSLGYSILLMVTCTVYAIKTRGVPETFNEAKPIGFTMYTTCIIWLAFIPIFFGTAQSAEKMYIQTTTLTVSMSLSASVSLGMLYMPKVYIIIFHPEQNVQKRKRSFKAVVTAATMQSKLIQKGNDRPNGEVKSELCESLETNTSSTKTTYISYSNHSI", "experiment": "rat mGluR8 modulators via GIRK flux, primary screen, cell-based, thallium flux, HTS (AID 488969)", "details": "HEK293 rat mGluR8, GIRK (G protein-gated inwardly rectifying potassium channel) thallium flux, FluoZin2; at 10 µM; stronger effect = higher value; submaximal glutamate (EC20) added with thallium", "values": [
      {"smiles": "CC(C)NC(=S)NN(c1ccccc1)c1ccccc1", "z-score": 2.38},
      {"smiles": "C/C(=N\\Nc1nc2ccccc2[nH]1)c1ccc(Cl)s1", "z-score": -1.3},
      {"smiles": "Nc1nc(SCc2ccc([N+](=O)[O-])cc2)c2ncn(C3OC(CO)C(O)C3O)c2n1", "note": "(stereo not drawn)", "z-score": 2.28},
      {"smiles": "CCOc1ccc(N2C(=O)CC(SC(=NC)Nc3cccc(F)c3)C2=O)cc1", "note": "(stereo not drawn)", "z-score": -0.588},
      {"smiles": "CCN(CC)C(=O)COc1ccc2oc(C)c(C(=O)OC(C)C)c2c1", "z-score": -0.537},
      {"smiles": "COc1cc2c(cc1OC)CN(S(C)(=O)=O)CC2", "z-score": 0.0161},
      {"smiles": "CCOC(=O)C1=C(C)C(c2ccccc2)NC(=S)N1", "note": "(stereo not drawn)", "z-score": 0.0117},
      {"smiles": "NC(=O)C1CCN(Cc2nc3ccccc3c(=O)[nH]2)CC1", "z-score": -0.276},
      {"smiles": "CCN(CC)CCN1C(=O)c2oc3ccccc3c(=O)c2C1c1ccccc1", "note": "(stereo not drawn)", "z-score": "3.81 (active)"},
      {"smiles": "Cc1ccc(NC(=O)CN2C(=O)S/C(=C\\C(=O)Nc3ccc(Cl)cc3)C2=O)cc1", "z-score": -0.0557},
      {"smiles": "O=C(Nn1c(SCc2ccccc2F)nc2ccsc2c1=O)c1ccccc1", "z-score": -0.0125},
      {"smiles": "COc1cc2cc3c(N)c(C(=O)Nc4sc(C)c(C)c4C#N)sc3nc2cc1OC", "z-score": 0.0438},
      {"smiles": "CCCCc1c(O)nc(SCC(=O)N2CCOCC2)[nH]c1=O", "z-score": 0.0929},
      {"smiles": "O=C1CCCc2c1[nH]c1ccc(CN3CCCCC3)cc21", "z-score": 0.129},
      {"smiles": "Cc1cc(C)cc(C(=O)OCC(=O)Nc2cccc(S(=O)(=O)NC3=NCCCCC3)c2)c1", "z-score": 0.0544},
      {"smiles": "Cc1ccc(NC(=O)c2cc(S(=O)(=O)c3ccccc3)ccc2Cl)cc1", "z-score": -0.0678},
      {"smiles": "O=C(CCSCCc1ccccn1)Nc1ccc(Br)cc1F", "z-score": -0.191},
      {"smiles": "COc1ccc(NC(=O)CC(c2ccc(F)cc2)c2ccc(OC)cc2)cc1", "note": "(stereo not drawn)", "z-score": -0.576},
      {"smiles": "COc1ccccc1NC(=O)COc1ccc(Br)cc1CO", "z-score": 2.95},
      {"smiles": "O=C(COC(=O)c1cccc([N+](=O)[O-])c1)c1ccc(OCc2ccccc2)cc1", "z-score": -0.231},
      {"smiles": "Cc1ccc2c(Cl)cc(Cl)c(OCC(=O)Nc3cc(C)on3)c2n1", "z-score": 0.0628},
      {"smiles": "COc1ccc(OC)c(C(=O)CSc2nc3cccnc3n2C)c1", "z-score": 0.718},
      {"smiles": "CCOC(=O)N1CCC(N2C(=O)c3cc(C(=O)NC4CCCCC4)ccc3C2O)CC1", "note": "(stereo not drawn)", "z-score": -0.198},
      {"smiles": "COc1cccc(C(=O)Nc2ccccc2N2CCOCC2)c1", "z-score": 0.0601},
      {"smiles": "COc1ccccc1N1CCN(C(=O)Cn2c(=O)[nH]c3ccsc3c2=O)CC1", "z-score": -0.563},
      {"smiles": "CCc1nnc(N/N=C/c2ccc(N3CCC(C)CC3)c([N+](=O)[O-])c2)n1N", "z-score": -0.0832},
      {"smiles": "COc1nc(N2CCOCC2)nc(C)c1[N+](=O)[O-]", "z-score": -0.535},
      {"smiles": "CC(C)(C)C1CCC2(CC1)C(Nc1cccc(C(F)(F)F)c1)=NC(=S)N2CC#N", "note": "(stereo not drawn)", "z-score": 2.58},
      {"smiles": "O=C(Nc1nccs1)C1CCCN1S(=O)(=O)c1ccc(Cl)cc1", "note": "(stereo not drawn)", "z-score": 0.437},
      {"smiles": "CCCN(CCC)C(=S)NC(=O)c1ccc(-c2ccccc2)cc1", "z-score": -0.959},
      {"smiles": "COc1ccc(N/N=C(/C(N)=O)C2=NC(C)(C)Cc3ccccc32)cc1", "z-score": -0.381},
      {"smiles": "O=C(Nc1ccccc1)/C(=C\\c1ccc2c(c1)OCO2)NC(=O)c1ccco1", "z-score": -0.0407},
      {"smiles": "N#Cc1ccc(C(=O)Nc2nnc(-c3ccccn3)o2)cc1", "z-score": -0.232},
      {"smiles": "CCOc1ccc(-n2c(C)nc3cc(C(=O)NCc4ccco4)ccc32)cc1", "z-score": 0.364},
      {"smiles": "Cc1ccc(NC(=O)COC(=O)C2CC3C=CC2C3)cc1S(=O)(=O)N1CCCCC1", "note": "(stereo not drawn)", "z-score": 2.02},
      {"smiles": "CC1CCCC(n2c(=S)[nH]c3ccccc3c2=O)C1C", "note": "(stereo not drawn)", "z-score": "9.07 (active)"},
      {"smiles": "Cc1cccc(OCC(=O)Nc2nc3ccc([N+](=O)[O-])cc3s2)c1C", "z-score": -0.12},
      {"smiles": "O=C(Nc1ccccc1)c1c(F)c(F)c(F)c(F)c1F", "z-score": -0.122},
      {"smiles": "Cc1ccc(C(=O)OCC(=O)Nc2sc3c(c2C#N)CCCC3)cc1NC(=O)c1ccco1", "z-score": 2.03},
      {"smiles": "CCOC(=O)C1CCN(C(=O)CN(c2ccc(OC)cc2)S(=O)(=O)c2c(C)nn(C)c2C)CC1", "z-score": -0.304},
      {"smiles": "Cc1nc2cc(NC(=O)N3c4ccccc4CC3C)ccc2n1C", "note": "(stereo not drawn)", "z-score": -0.544},
      {"smiles": "Cn1c(NCC(O)CO)nc2c1c(=O)n(Cc1ccc(Cl)c(Cl)c1)c(=O)n2C", "note": "(stereo not drawn)", "z-score": -0.188},
      {"smiles": "O=C(O)C1C2C=CC3(CN(C4CCCC4)C(=O)C13)O2", "note": "(stereo not drawn)", "z-score": 2.75},
      {"smiles": "COc1ccc(C(=O)n2nc(C)cc2C)cc1OC", "z-score": -0.221},
      {"smiles": "Cc1cccc(C(=O)NC(=S)Nc2ccc(S(=O)(=O)N(C)c3ccccc3)cc2)c1", "z-score": 1.39},
      {"smiles": "O=C(NCC1CCCO1)C(c1cccs1)N(Cc1ccccc1Cl)C(=O)c1ccc(-c2ccccc2)[nH]1", "note": "(stereo not drawn)", "z-score": 2.14},
      {"smiles": "CCOC(=O)C1C(=O)CC(C)(O)C(C(=O)OCC)C1c1ccc(N(CC)CC)cc1", "note": "(stereo not drawn)", "z-score": -0.205},
      {"smiles": "Cc1ccc(O)c(C(=O)c2cnc3c(c2)COc2ccccc2-3)c1", "z-score": -0.0344},
      {"smiles": "O=C(NC(=S)Nc1nc2ccccc2s1)c1cccs1", "z-score": "11.7 (active)"},
      {"smiles": "Cc1ccc(-c2nc3ccccc3o2)cc1NC(=S)NC(=O)c1cc2ccccc2o1", "z-score": 2.35},
      {"smiles": "CC1CC(C)CN(c2ncnc3c2cnn3Cc2ccc(Cl)cc2)C1", "note": "(stereo not drawn)", "z-score": -0.714},
      {"smiles": "Cc1[nH]n(-c2ccccc2)c(=O)c1/C=N/O", "z-score": -0.187},
      {"smiles": "Clc1cccc(/C=N/Nc2nc(Cl)nc3ccccc23)c1", "z-score": -0.0962},
      {"smiles": "CCC(c1nnnn1Cc1ccc(OC)cc1)N(CCCO)Cc1cc2cc3c(cc2[nH]c1=O)OCO3", "note": "(stereo not drawn)", "z-score": "5.57 (active)"},
      {"smiles": "Nc1nnc(SCC(=O)c2ccco2)s1", "z-score": -0.0604},
      {"smiles": "CC1(C)C2CC=C(/C=N/n3cnnc3)C1C2", "note": "(stereo not drawn)", "z-score": 2},
      {"smiles": "CCN(CC)C(=O)CSc1ncnc2c1cnn2Cc1ccccc1", "z-score": 0.13},
      {"smiles": "CNc1nc(SCc2ccccc2Cl)nc2c1CCCC2", "z-score": -0.358},
      {"smiles": "Nc1ccc(SC(F)(F)F)cc1C(=O)c1ccccc1", "z-score": -0.00154},
      {"smiles": "CCN(CC)CCC(=O)Nc1ccc2c(c1)N(C(=O)CN(CC)CC)c1ccccc1CC2", "z-score": -0.214},
      {"smiles": "CCCC(=O)NC1C2CC3CC(C2)CC1C3", "note": "(stereo not drawn)", "z-score": 0.313},
      {"smiles": "COCCn1c(SCC(=O)NCc2ccco2)nc2cccnc21", "z-score": 0.0661},
      {"smiles": "COC(=O)c1cn(-c2ccc(Cl)cc2)c(=O)c2ccccc12", "z-score": -0.29},
      {"smiles": "COc1cc(/C=N/NC(=O)CC23CC4CC(CC(C4)C2)C3)cc(Br)c1OCC(=O)N(C)C", "z-score": -0.225},
      {"smiles": "COc1ccccc1C(=O)Nn1cnc2ccccc2c1=O", "z-score": 0.366},
      {"smiles": "CCN(CC)c1ccc(NC(=O)CSc2nc3ccccc3c(=O)[nH]2)cc1", "z-score": -0.106},
      {"smiles": "O=C(NC(=Nc1ccccc1)N1CCOCC1)Nc1ccccc1", "z-score": 2.94},
      {"smiles": "CC(C)COC(=O)c1cccc2c1-c1ccccc1/C2=N\\O", "z-score": -0.108}
    ]}
  ]
}
